Results published in PubChem BioAssay (EPA / NIEHS).
Values joined by “and” are separate entries in the source; they are usually repeats but may differ in a detail not shown here. Equal values may be shown once. Inconclusive results are not listed. A structure can be active in one record and inactive in another. Active and inactive are the calls of the source. The calls were made as follows: active = hit-call score of the fitted dose curve at least 0.9, where 1 is the maximum; inconclusive = response in the unintended direction; inactive = score below 0.9.

tested on: frog Estrogen Receptor (ESR1), gene 398734; experiment: ATG_frER1_XSP1: Attagene TRANS-FACTORIAL Multi-Species (XSP1) HepG2 Assay for frog Estrogen Receptor (ESR1) (AID 2283777)
Outline: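 HepG2 cells transiently transfected with GAL4-UAS reporter units and frog ER–Gal4 chimera were dosed for 24 h with 3 nM 6-alpha-fluorotestosterone present. Reporter mRNA was measured by RT-PCR and capillary electrophoresis; gain of signal fitted versus DMSO.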

Which outcome does the source give for `Cc1oc(-c2ccccc2)nc1CCOc1ccc(C[C@H](Nc2ccccc2C(=O)c2ccccc2)C(=O)O)cc1` here?
Its outcome is “inactive”.

With `CC[C@H](c1ccc(O)cc1)[C@@H](CC)c1ccc(O)cc1` as the compound, how does the AC50 read?
Its AC50 is 0.0764 nM (active).

With `CCC(C)(C)C1CCC(O)CC1` (stereo unspecified) as the compound, how does the outcome read?
The outcome was “inactive”.

target: chicken Estrogen Receptor (ESR1), ESR1 (gene 396099) (UniProt P06212); experiment: ATG_chERa_XSP1: Attagene TRANS-FACTORIAL Multi-Species (XSP1) HepG2 Assay for chicken Estrogen Receptor (ESR1) (AID 2283779)
Sequence (P06212 whole entry, looked up): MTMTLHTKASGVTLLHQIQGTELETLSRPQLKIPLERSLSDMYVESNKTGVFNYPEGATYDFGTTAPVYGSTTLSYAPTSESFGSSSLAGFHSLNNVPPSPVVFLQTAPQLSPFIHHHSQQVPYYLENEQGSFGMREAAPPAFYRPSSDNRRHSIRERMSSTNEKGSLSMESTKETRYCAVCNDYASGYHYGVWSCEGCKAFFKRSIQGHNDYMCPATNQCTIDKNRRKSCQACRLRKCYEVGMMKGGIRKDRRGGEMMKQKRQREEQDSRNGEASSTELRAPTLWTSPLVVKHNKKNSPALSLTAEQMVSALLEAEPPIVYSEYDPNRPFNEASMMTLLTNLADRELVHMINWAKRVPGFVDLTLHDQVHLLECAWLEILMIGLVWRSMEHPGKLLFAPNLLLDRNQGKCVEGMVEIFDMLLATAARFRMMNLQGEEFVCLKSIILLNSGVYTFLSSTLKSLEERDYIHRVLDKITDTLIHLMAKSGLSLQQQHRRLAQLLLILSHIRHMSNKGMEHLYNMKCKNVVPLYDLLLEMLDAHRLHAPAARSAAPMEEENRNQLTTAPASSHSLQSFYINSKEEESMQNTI
Procedure: (§1) ATG_XSP1_multi-species_TRANS is a cell-based, multiplexed assay created by modifying the existing Attagene TRANS-FACTORIAL system to include a panel of nuclear receptors from some or all the following species: human (Homo sapiens), mouse (Mus musculus), frog (Xenopus laevis), zebrafish (Danio rerio), chicken (Gallus gallus), and turtle (Chrysemys picta). The ECOTOX-FACTORIAL format uses HepG2, a human liver cell line, with measurements taken at 24 hours after chemical dosing in a 24-well plate. Xsp1 included 3 nM 6-alpha-fluorotestosterone to partially stimulate the androgen receptor.ATG_chERa_XSP1 is one of 29 assay components measured or calculated from the ATG_XSP1_multi-species_TRANS assay. It is designed to make measurements of mRNA induction, a form of inducible reporter, as detected with fluorescence intensity signals by Reverse transcription polymerase chain reaction (RT-PCR) and Capillary electrophoresis technology.The assay endpoint ATG_chERa_XSP1 was analyzed in the positive analysis fitting direction relative to DMSO as the negative control and baseline of activity. Using a type of inducible reporter, measures of mRNA for gain-of-signal activity can be used to understand the reporter gene at the transcription factor-level as they relate to the gene ER. Furthermore, this assay endpoint can be referred to as a primary readout, because this assay has produced multiple assay endpoints where this one serves a reporter gene function. […]
(§2) Human liver HepG2 cells are transiently transfected with multiple reporter transcription units (MRTUs) in 6-well plates using FuGene 6 reagent (Roche; 3 ml FuGene/1 mg DNA). […] A major difference between the CIS and TRANS system is that in CIS activities of endogenous TFs are measured, whereas the TRANS assay evaluates changes in activities of exogenous, chimeric NR-Gal4 proteins. […] The fragments were purified using Qiaquick PCR columns (Qiagen), analyzed on an ABI 3130xL genetic analyzer (Applied Biosystems) with peak positions identified by using a set of X-rhodamine (ROX)-labeled MapMarker1000 molecular weight standards (BioVentures). […]

With `Cc1oc(-c2ccccc2)nc1CCOc1ccc(C[C@H](Nc2ccccc2C(=O)c2ccccc2)C(=O)O)cc1` as the compound, how does the outcome read?
Its outcome is “inactive”.

With `CC[C@H](c1ccc(O)cc1)[C@@H](CC)c1ccc(O)cc1` as the compound, how does the AC50 read?
The AC50 was 0.0207 nM (active).

With `CCC(C)(C)C1CCC(O)CC1` (stereo unspecified) as the compound, how does the outcome read?
The outcome was “inactive”.

tested on: turtle Estrogen Receptor (ESR1), gene 101933533; experiment: ATG_trERa_XSP1: Attagene TRANS-FACTORIAL Multi-Species (XSP1) HepG2 Assay for turtle Estrogen Receptor (ESR1) (AID 2283781)
Procedure: as §1, with “receptor.ATG_trERa_XSP1” for “receptor.ATG_chERa_XSP1”, “ATG_trERa_XSP1” for “ATG_chERa_XSP1”
as §2

For `Cc1oc(-c2ccccc2)nc1CCOc1ccc(C[C@H](Nc2ccccc2C(=O)c2ccccc2)C(=O)O)cc1`, which outcome is on record?
Its outcome is “inactive”.

With `CC[C@H](c1ccc(O)cc1)[C@@H](CC)c1ccc(O)cc1` as the compound, how does the AC50 read?
The AC50 was 2.26e-05 µM (active).

For `CCC(C)(C)C1CCC(O)CC1` (stereo unspecified), which AC50 is on record?
The AC50 was 10 µM (active).

tested on: not listed separately; experiment: ACEA_ER_AUC_viability: ACEA Biosciences xCELLigence Real-Time Cell Analysis on Estrogen Receptor Agonism for Viability (AID 2283782);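 also: hit means loss of impedance signal meaning reduced cell growth or viability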
Outline: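 Viability endpoint: reduced impedance area under the curve relative to DMSO, recorded by real-time electrode sensing over ~80 h of continuous exposure. Duplicate plates of T47D in hormone-depleted medium; eight concentrations, 1:4 dilutions, 100 uM maximum.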

For `Oc1cc2ccccc2c2ccccc12`, which AC50 is on record?
The AC50 was 4.66 µM (active).

With `CCN(CC)CCNc1ccc(CNC=O)c2sc3ccc(OC)cc3c(=O)c12` as the compound, how does the AC50 read?
Its AC50 is 83.2 µM (active).

With `Cc1oc(-c2ccccc2)nc1CCOc1ccc(C[C@H](Nc2ccccc2C(=O)c2ccccc2)C(=O)O)cc1` as the compound, how does the AC50 read?
The AC50 was 78.5 µM (active).

For `CC(C)(C)c1ccc(O)c(C(C)(C)C)c1`, which AC50 is on record?
Its AC50 is 17.3 µM (active).

For `Nc1cccc2c(N)cccc12`, which outcome is on record?
The outcome was “inactive”.

For `CCC(=C(c1ccc(O)cc1)c1ccc(OCCN(C)C)cc1)c1ccccc1`, which AC50 is on record?
The AC50 was 5.17 µM (active) and 6.37 µM (active) and 12.9 µM (active).

Which results are given for `CC[C@H](c1ccc(O)cc1)[C@@H](CC)c1ccc(O)cc1`?
AC50: 83.3 µM (active); outcome: inactive

For `CCCCCCCCCCCCc1ccccc1S(=O)(=O)O`, which AC50 is on record?
The AC50 was 83.7 µM (active).

Which AC50 does the source give for `CC#C[C@]1(O)CC[C@H]2[C@@H]3CCC4=CC(=O)CCC4=C3[C@@H](c3ccc(N(C)C)cc3)C[C@@]21C` here?
The AC50 was 90.5 µM (active) and 83.7 µM (active) and 82.6 µM (active).

Which outcome does the source give for `CCC(C)(C)C1CCC(O)CC1` (stereo unspecified) here?
Its outcome is “inactive”.

For `NC(=O)N(O)[C@@H]1C=C[C@H](Oc2cccc(Oc3ccc(F)cc3)c2)C1`, which AC50 is on record?
The AC50 was 92.6 µM (active).

For `O=C(O)c1ccccc1C(c1ccc(O)cc1)c1ccc(O)cc1`, which outcome is on record?
The outcome was “inactive”.

Which outcome does the source give for `Cc1cc(C)c(O)c(C)c1` here?
The outcome was “inactive”.

Which AC50 does the source give for `CCCCCCCCCCCCCC[N+](C)(C)C` here?
The AC50 was 15.9 µM (active) and 6.59 µM (active).

With `CN1CCN(c2ccccc2/C=C2\SCCN(c3ccc(Cl)c(Cl)c3)C2=O)CC1` as the compound, how does the AC50 read?
The AC50 was 50 µM (active).

Which outcome does the source give for `CC(C)(C)c1cccc(C(C)(C)C)c1O` here?
The outcome was “inactive”.
